PubChem BioAssay (Tox21)
Records with an inconclusive call do not appear. Where a call stands in place of a potency, no number is given. Calls of active or inactive are those of the source. Calls follow the shape of the dose curve; as a rule, active = well fitted cell-killing curve with a large enough effect in the repeat runs; inconclusive = weak or mixed curves, or effect the other way; inactive = no such curve, though single readings can be large or run the other way.

Assay: qHTS assay for identifying genotoxic compounds that show differential cytotoxicity against isogenic chicken DT40 cell lines with known DNA damage response pathways - Rev3 mutant cell line (AID 743014); also: nearly all actives have a fitted effect of over 55% in size
Conditions: chicken DT40 Rev3-/- viability, CellTiter-Glo, 40 h; series mostly up to 68.4 µM
Excerpt: National Center for Advancing Translational Sciences [NCATS]
NIH Chemical Genomics Center [NCGC]
U.S. Environmental Protection Agency [EPA]
National Institutes of Environmental Health Sciences [NIEHS]
National Toxicology Program [NTP]
U.S. Food and Drug Administration [FDA]
DNA repair pathways play a critical role in cellular homeostasis by repairing DNA damage induced by endogenous processes and xenobiotics. Isogenic chicken DT40 cell lines deficient in different DNA repair pathways can be used to identify genotoxic compounds and aid in characterizing the nature of the DNA damage induced. Two DNA repair-deficient cell lines with disrupted genes, Rad54/Ku70 or Rev3, were used to screen the Tox21 10K compound library. Possible genotoxicity was based on the presence of a significant increase in cytotoxicity in one or more of the DNA repair-deficient cell lines compared to that observed in the parental DNA repair-proficient cell line. CellTiter Glo viability assay (Promega, Madison, WI) was used to measure cell viability in these cells after compound treatment. This assay includes the data from the Rev3 mutant cell line.
Tox21 Assay Protocol Summary:
300 DT40 mutant cells in 5 uL/well were dispensed into white, solid-bottom 1536-well plates using a Multidrop Combi (ThermoFisher Scientific, Waltham, MA) dispenser. After the assay plates were incubated at 37 C/5% CO2 for approximately 0.5 hour, 23 nL of compounds dissolved in DMSO, positive controls or DMSO only was transferred into the assay plate by a pintool work station (Kalypsys, San Diego, CA). The assay plates were incubated at 37 C/5% CO2 for 40 hours. After 5 uL per well of CellTiter-Glo reagent was added into each well of the assay plates, the plates were incubated for 30 min at room temperature and the luminescence intensity of the plates was measured using a ViewLux (PerkinElmer, Shelton, CT) plate reader.
Potency is read from the fitted curve at half-maximal effect.

SMILES | Potency
CC/C(C)=N\O[Si](C)(O/N=C(\C)CC)O/N=C(\C)CC | inactive
CC1=NN(c2ccc(S(=O)(=O)O)cc2)C(=O)C1 | inactive
CC1(C)CC(OC(=O)CCCCCCCCC(=O)OC2CC(C)(C)NC(C)(C)C2)CC(C)(C)N1 | inactive
CCCCSCCCC | inactive
C=CCSSCCC | inactive
C=CC(=O)OCC1CCCO1 (stereo not given) | inactive
C[C@]12CCC(=O)C=C1CC[C@H]1[C@@H]3CC[C@](O)(C(=O)CO)[C@@]3(C)C[C@H](O)[C@@]12F | 11.9 µM (active)
CO/N=C(/C(=O)N[C@@H]1C(=O)N2C(C(=O)[O-])=C(C[n+]3ccn4ncccc43)CS[C@H]12)c1nsc(N)n1 | inactive
OCC(O)CN1CCN(c2ccccc2)CC1 (stereo not given) | inactive
Cn1c(=O)c2c(ncn2CCO)n(C)c1=O | inactive
COC(=O)c1cc(Cl)cc(Cl)c1 | inactive
CN(C)C(C)(C)CO | inactive
O=C(O)CONC(=O)c1ccccc1 | inactive
CCCCCCCCCOC(=O)CCCCC(=O)OCCCCCCC | inactive
OCC1CCC(CO)CC1 (stereo not given) | inactive
O=[N+]([O-])c1c(Cl)cc(Cl)cc1Cl | inactive
O=C1CCC(=O)N1Cl | inactive
CCCCCC/C=C/C(=O)OC | inactive
CCC/C=C(\C=O)CC | inactive
O=C(Cn1ccnc1[N+](=O)[O-])NCc1ccccc1 | inactive

SMILES | Potency
CC(N)CCCC(C)(C)O (stereo not given) | inactive
O=Cc1cc2ccccc2o1 | inactive
CO[C@@]1(NC(=O)Cc2cccs2)C(=O)N2C(C(=O)O)=C(COC(N)=O)CS[C@@H]21 | inactive
CC1(C)[C@H]2CC[C@](C)(C2)[C@H]1O | inactive
C=Cc1ccc(C(C)(C)C)cc1 | inactive
c1ccc(-c2nn[nH]n2)cc1 | inactive
CCNC(=O)NCc1cccc(Cl)c1 | inactive
CCCCCCCCCCCCCCCCCCOCCO | inactive
CC(=O)OC(C)=O | inactive
CN1CCOC(c2ccccc2)c2ccccc2C1 (stereo not given) | inactive
C=C(C)[C@@H]1CC=C(C)CC1 | 68.6 µM (active)
COC(=O)c1ccccc1C(=O)O | inactive
CC(C)OC(=O)OCOP(=O)(CO[C@H](C)Cn1cnc2c(N)ncnc21)OCOC(=O)OC(C)C | inactive
C=CC/C=C/C | inactive
CC(=O)CC(=O)Nc1ccc(C)cc1C | inactive
CC1(C)O[C@H]2CC(=O)OC[C@]23[C@H]2CC[C@@]4(C)[C@H](c5ccoc5)OC(=O)[C@H]5O[C@]54[C@]2(C)C(=O)C[C@@H]13 | inactive
C=CCCCCCCCC | inactive
CN(C)CCOC(=O)C(c1ccccc1)C1(O)CCCC1 (stereo not given) | inactive
NCC1(Cc2noc(=O)[nH]2)CCCCC1 | inactive
CC(C)[C@H]1CC[C@H](C)C[C@@H]1O | inactive
